Experimental data from the supplement of paper PMC6555819.

What follows are sequences tested on PPARg:RXRa 90nM:30nM, anti-RXR (NR concentration 90 nM, RXRa partner concentration 30 nM) (assay: PBM binding z-score (relative to random genomic background probes); higher = stronger binding; sequences stand for … in GC…GCGATTGACAGCGTAGAATGAAGG).
Procedure, shortened: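 Antibodies against each partner of ligand-free nuclear receptor dimers (one per run) detected binding on custom Agilent 4×180K protein-binding microarrays after 1 h incubation. The double-stranded probes had 34-nt variable regions carrying direct-repeat seeds, single-nucleotide variants, half-site ablations and random human genomic background sequences. Binding z-scores, from regression-normalized fluorescence, use the random background probes as reference.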

Sequence | PBM binding z-score
TTACCAGGGTGAAGGTCGTTGATCCCTCTGTAGA | 6.33
TCATATAGGTAAACTGGTGAAAGTCCGTAAGTTA | 3.07
TCTATTAGTTCATTAGGGCAACCGAAACAGCGGA | 3.34
TCTTGTAGATCAACGGTTAAGAAAGCCGAAGCCT | 3.03
TCTAGTTAGTCAAAGGTCACACACTCGAAATGCG | 8.1
ATCTCTATGTAACCAAGTTCAGTGAATGCCGAAC | 0.387
TGAATGAGGTTATAAGATCACGGAACGTTGCAAA | 2.05
CGTCAAAGTTCGAGGTAACGTAACAGAAAGCAGC | 1.36
CAAACTAGGCCAAAGGTCAAAGTCGAGCCAACCA | 11.5
GCATATAGGTAATAGAAGGTGAAAGTCCGATTGT | 0.9
TCTTGTAGATCAGCAGGTTAAGAAGGCTGGCCAA | 2.41
GCTGCTAGGTCAACTGATCGTCAGCTAAAGCTCG | 2.23
TTACCAAGGGGAAGGTCGTTGATCCCTCTGTAGA | 1.52
CTCGAAAGGTTGGTTGAGGTGAGTATACGGATAA | 0.291
TCTTGTAGATAAATAGAGGTTAAGAAAGTGCGCT | 2.84
GCTCGGAGGATAAGGTCAGAGCTTTGTCCGTAGA | 0.94
TCATATCGGTAAAGGTGAAAGTCGAACGATATGA | 3.48
CGTCCAAGGTCAACGGTCAGTGAAGAGATGACGG | 4.85
GCTATTAGTTGATAGGGCAACCGAATGATTCTCG | 0.928
GATACAGGGTCAAGGCCGGAGTACGCGTATTGAT | 3.85
CGAACTAGGTCATTGACACGACAGTGAATAGTAA | 5.54
CCTACTGTGCCAAAGGTCATTGATTCCAATGCTC | 10.3
